We go through 46 molecules from PubChem BioAssay (EPA / NIEHS).

“And” between values parts separate entries of the source, which are not always exact repeats. Equal entries are not always repeated. Inconclusive results are not listed. The source made the active and inactive calls. Rule for the calls, unless noted: active = hit-call score of the fitted dose curve at least 0.9, where 1 is the maximum; inactive = score below 0.9.

The nature of test [1]: CCTE_Simmons_MITO_basal_resp_rate: CCTE's HepG2 Seahorse XF Respirometric Screening Assay at Basal Respiratory State, Simmons Lab (AID 2284001). The conditions noted are these: actives raise or lower the signal. The essentials: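 Readout is oxygen consumption rate after test compound injection, measured by Seahorse XF in HepG2 cells. Seven concentrations from 125 nM up to 100 uM final are tested, and activity in either direction is fitted against DMSO.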

Test [2] in a line: CCTE_Simmons_MITO_max_resp_rate: CCTE's HepG2 Seahorse XF Respirometric Screening Assay at Maximal Respiratory State [uncoupled], Simmons Lab (AID 2284002). The conditions noted are these: actives raise or lower the signal. In outline:
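Uncoupled (FCCP) respiration of HepG2 cells served as the endpoint, with measurements at 6-minute intervals across a 72-minute run and compounds dosed at 7 concentrations up to 100 uM final.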

The nature of test [3]: CCTE_Simmons_MITO_inhib_resp_rate: CCTE's HepG2 Seahorse XF Respirometric Screening Assay at Inhibited Respiratory State [full ETC block], Simmons Lab (AID 2284006). As to conditions: actives raise or lower the signal. The essentials:
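Seahorse respirometry, HepG2, 72 min total, 6-min mix/measure cycles. Cpd 125 nM–100 uM final ×7, n=3 biological. Sequential FCCP, rotenone/antimycin A; inhibited-respiration OCR, bidirectional fit vs DMSO.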

A short description of test [4]: CCTE_Simmons_MITO_viability: CellTiter-Glo Viability Assessment for CCTE's HepG2 Seahorse XF Respirometric Screening Assay [post-hoc], Simmons Lab (AID 2284007; active = hit-call score of the fitted dose curve at least 0.9, where 1 is the maximum;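 for AC50: cells exposed to chemical for 90 min before the ATP read; actives lower ATP signal relative to DMSO baseline meaning reduced viability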). In outline:
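Cytotoxicity readout: ATP quantitation via luciferase in HepG2 cells treated 90 min with seven titrated concentrations (125 nM to 100 uM, final). Curves fitted relative to DMSO negative control, three biological replicates per concentration.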
On the technique in general: Cellular ATP, detected with luciferase, serves as a proxy for viable cell number.

Test [5] can be described thus: CCTE_Shafer_MEA_acute_spike_number: CCTE's Neural Acute Assay for Total Number of Spikes, Shafer Lab (AID 2284008).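 For AC50: curve fitted for decrease in spike count so AC50 reflects inhibitors.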 In outline: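 Using an adaptive detector set to 8x rms noise, spikes were counted in 40-min windows before and after compound addition (0.03-40 uM) to rat cortical networks at 37 C; the well-level change from baseline was analysed relative to DMSO.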

A short description of test [6]: CCTE_Shafer_MEA_acute_firing_rate_mean: CCTE's Neural Acute Assay for Mean Firing Rate, Shafer Lab (AID 2284009).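 Note: analyzed for loss of signal so actives lower firing rate relative to DMSO.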 In outline:
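Spontaneous spiking of primary rat cortical networks, DIV 13/15, 37 C. Compound 0.03-40 uM, n ≥3 wells; 40 min baseline vs 40 min treated. Endpoint fitted in loss-of-signal direction against DMSO.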

Test [7] in a line: CCTE_Harrill_HTTr_Viability_MCF7: CCTE's 6-hour Cell Viability Assessment for the High-Throughput Transcriptomics (HTTr) Platform, in MCF-7 cells cultured in DMEM + 10% fetal bovine serum, Harrill Lab (AID 2284010). The essentials:
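Read-out is propidium iodide gain of signal by high-content imaging, reflecting membrane integrity loss. Measurements are taken 6 h after dosing, eight concentrations per chemical, with DMSO serving as baseline for bidirectional curve fitting.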

A further test concerns DIO1 (gene 1733). In words: CCTE_GLTED_hDIO1: CCTE's human Deiodinase 1 (DIO1) Inhibition Assay, Great Lakes Toxicology and Ecology Division (GLTED) Lab (AID 2283987; active = hit-call score of the fitted dose curve at least 0.9, where 1 is the maximum;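 note: isolated human DIO1 enzyme in a cell-free setup rather than cells; enzyme activity read as free iodide liberated from substrate via Sandell-Kolthoff colorimetry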). The essentials: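 Chemicals are tested on human DIO1 without cells for 3 h. Uninhibited enzyme frees iodide, which speeds cerium(IV) reduction by arsenic and is read by spectrophotometry.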
Test [8] concerns the target Nucleoli Translocation, AR (gene 367) (UniProt P10275). The test can be described thus: UPITT_HCI_U2OS_AR_TIF2_Nucleoli_Antagonist: University of Pittsburgh U2OS Androgen Receptor-Transcriptional Intermediary Factor 2 (AR-TIF2) Antagonism High Content Imaging Assay for Nucleoli Translocation (AID 2283997; active = hit-call score of the fitted dose curve at least 0.9, where 1 is the maximum). The essentials: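 An antagonist-mode imaging screen: engineered U2OS (AR-RFP, TIF2-GFP) exposed to 20 uM compound, 0.2% DMSO. Activity reflects nucleolar red fluorescence change relative to DHT baseline.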

The target in test [9] is Ratio of Nucleoli Translocation and Cytoplasm, AR (gene 367) (UniProt P10275). In words: UPITT_HCI_U2OS_AR_TIF2_Nucleoli_Cytoplasm_Ratio_Antagonist: University of Pittsburgh U2OS Androgen Receptor-Transcriptional Intermediary Factor 2 (AR-TIF2) Antagonism High Content Imaging Assay for Ratio of Nucleoli Translocation and Cytoplasm (AID 2283999; active = hit-call score of the fitted dose curve at least 0.9, where 1 is the maximum;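 note: antagonists lower the DHT-driven ratio of nucleolar to cytoplasmic red signal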). The essentials: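 Compounds were added to U2OS cells carrying red-fluorescent AR and green-fluorescent TIF2, first at 20 uM, with hits confirmed in triplicate and titrated from 0.195 to 50 uM. Nucleolar versus cytoplasmic AR-RFP fluorescence was then quantified by imaging, with analysis relative to DHT.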

Test [10] has the same target. The test can be described thus: UPITT_HCI_U2OS_AR_TIF2_Nucleoli_Cytoplasm_Ratio_Agonist: University of Pittsburgh U2OS Androgen Receptor-Transcriptional Intermediary Factor 2 (AR-TIF2) Agonism High Content Imaging Assay for Ratio of Nucleoli Translocation and Cytoplasm (AID 2284000; active = hit-call score of the fitted dose curve at least 0.9, where 1 is the maximum;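 note: hits raise the red nucleolar to cytoplasm ratio above vehicle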). The essentials:
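Primary screen at 20 uM final (0.2% DMSO), then triplicate confirmation and dose-response from 0.195 to 50 uM final (0.5% DMSO). Cells: U2OS with AR-RFP and TIF2-GFP. Endpoint is the nucleoli/cytoplasm red-fluorescence ratio, gain-of-signal vs DMSO.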

Test [11] has as its target Nucleoli Translocation, AR (gene 367) (UniProt P10275). In words: UPITT_HCI_U2OS_AR_TIF2_Nucleoli_Agonist: University of Pittsburgh U2OS Androgen Receptor-Transcriptional Intermediary Factor 2 (AR-TIF2) Agonism High Content Imaging Assay for Nucleoli Translocation (AID 2283998; active = hit-call score of the fitted dose curve at least 0.9, where 1 is the maximum). In outline:
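High-content images quantify nucleolar accumulation of RFP-fused AR in cells also expressing GFP-TIF2; the endpoint is fitted as signal gain versus DMSO controls across final concentrations of 0.195 to 50 uM.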

Nucleoli Translocation, AR (gene 367), sequence (P10275 whole entry, looked up, the tested form may be a part): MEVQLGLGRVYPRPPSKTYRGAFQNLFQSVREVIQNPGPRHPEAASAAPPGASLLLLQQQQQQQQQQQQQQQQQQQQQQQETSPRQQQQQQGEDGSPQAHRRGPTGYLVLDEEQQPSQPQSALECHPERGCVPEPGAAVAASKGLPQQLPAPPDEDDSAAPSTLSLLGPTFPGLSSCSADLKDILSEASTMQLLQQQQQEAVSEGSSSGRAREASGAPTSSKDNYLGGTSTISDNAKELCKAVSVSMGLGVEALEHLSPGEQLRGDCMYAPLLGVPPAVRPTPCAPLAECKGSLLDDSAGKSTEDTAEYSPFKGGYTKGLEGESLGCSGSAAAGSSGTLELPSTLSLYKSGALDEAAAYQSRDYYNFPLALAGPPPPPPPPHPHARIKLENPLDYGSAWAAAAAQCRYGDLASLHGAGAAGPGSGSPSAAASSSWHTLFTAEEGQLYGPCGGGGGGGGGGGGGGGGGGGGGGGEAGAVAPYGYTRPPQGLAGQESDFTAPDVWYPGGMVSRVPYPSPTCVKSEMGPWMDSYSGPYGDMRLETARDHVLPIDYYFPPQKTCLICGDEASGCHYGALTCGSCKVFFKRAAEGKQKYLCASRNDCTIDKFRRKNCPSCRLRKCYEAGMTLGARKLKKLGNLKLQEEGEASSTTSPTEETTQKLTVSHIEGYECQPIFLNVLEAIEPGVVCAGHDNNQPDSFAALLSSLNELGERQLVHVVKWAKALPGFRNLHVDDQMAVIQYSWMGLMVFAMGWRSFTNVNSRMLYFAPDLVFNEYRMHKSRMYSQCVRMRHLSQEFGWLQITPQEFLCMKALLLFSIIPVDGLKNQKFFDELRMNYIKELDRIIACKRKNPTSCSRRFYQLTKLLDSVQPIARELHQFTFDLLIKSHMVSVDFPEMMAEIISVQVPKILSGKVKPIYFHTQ
Ratio of Nucleoli Translocation and Cytoplasm, AR (gene 367), sequence (P10275 whole entry, looked up): as the sequence (P10275 whole entry, looked up, the tested form may be a part) above

For orientation: AC50 means the concentration giving half of the maximal activity seen. For `[Cl-].[Cl-].[Hg+2]`, the AC50 in test [1] is 36.7 µM (active); in [2], 50 µM (active); in test [3], 50 µM (active); in [4], 15.3 µM (active); in [5], 31.4 µM (active); in [6] it was 31 µM (active). The outcome in test [7] was inactive.
On to `Oc1ccc2ccc3cccc4ccc1c2c34`, for which the AC50 with DIO1 (gene 1733) was 100 µM (active). The outcome in test [7] was inactive.
On to `CCCCC(CC)COC(=O)c1ccc(C(=O)OCC(CC)CCCC)c(C(=O)OCC(CC)CCCC)c1` (stereo not drawn), for which the molecule was called inactive in test [8], in [9] and in test [10].
In the case of `CC(C)N(Cc1ccccc1)C(=O)C(C)(C)C`, the molecule was classed as inactive in test [8], in [9], in test [10], in test [2], in [3] and in test [4]. Further, in test [7], the outcome was inactive. Moreover, the AC50 in [1] is 35.6 µM (active).
For `Cc1cc(N=Nc2ccccc2C)ccc1N`, the AC50 was 26.1 µM (active) in [8]; 77.9 µM (active) in test [11]; 84.9 µM (active) in [10]; 25 µM (active) in [1]; 36.4 µM (active) in test [2]. Moreover, the result in test [9], in test [3], in test [4], in [5], in test [6] and in test [7] was inactive.
Take `O=C(N[C@H](c1ccccc1)[C@@H]1CN2CCC1CC2)c1c(Cl)ccc(C(F)(F)F)c1Cl`: the half-maximal activity concentration (AC50) in test [5] and in test [6] was 1.55 µM (active) each time. In addition, the result in [7] was inactive.
Regarding `CCC[CH2][Sn]([Cl])([CH2]CCC)[CH2]CCC`, the AC50 in test [1] was 4.86 µM (active); in test [2], 3.2 µM (active); in test [4] it was 11.9 µM (active); in [5] it was 40.1 nM (active) and 70.2 nM (active); in test [6] it was 40.3 nM (active) and 70.2 nM (active); in test [7] it was 11.8 µM (active). Also, the outcome in test [3] was inactive.
As for `c1ccc(N=Nc2ccccc2)cc1`, the result in test [5], in [6] and in test [7] was inactive.
Regarding `N#CC(Br)(Br)C(N)=O`, the result in test [7] was inactive.
Turning to `O=C(Oc1ccc(Br)cc1)N1CCN2CCC1CC2`, the molecule was called inactive in test [5], in test [6] and in test [7].
Take `CN(C)C(=O)Nc1ccc(Cl)cc1`: the result in [7] was inactive.
Take `O=C(O)C1C2CCC(O2)C1C(=O)O` (stereo not drawn): in test [7], the result was inactive.
Same read-out and setting: as for `Cc1ccc([N+](=O)[O-])cc1`, the entry is “inactive”; as for `c1ccc(C2CO2)cc1` (stereo not drawn), “inactive”; as for `c1ccc2c(c1)oc1ccccc12`, “inactive”.
Consider `CC(O)CCO` (stereo not drawn), for which the result in test [7] was inactive.
`Cc1ccc(N)cc1`: the outcome in test [7] was inactive.
As to `Clc1ccccc1Cl`, the outcome in test [7] was inactive.
With `CN(C)c1ccccc1`, in [7], the result was inactive.
Take `O=[N+]([O-])c1ccc(Oc2ccc(Cl)cc2Cl)cc1`: the AC50 in test [5] was 9.28 µM (active); in [6] it was 9.76 µM (active). Moreover, in [7], the result was inactive.
`CCC12COCN1COC2`: in test [7], the outcome was inactive.
Take `O=P(OCCCl)(OCCCl)OCCCl`: the call in test [5], in test [6] and in test [7] was inactive.
Consider `Cc1ccc(N=C=O)cc1N=C=O`, for which the outcome in test [7] was inactive.
Take `ClCCOCCCl`: the result in test [5], in test [6] and in test [7] was inactive.
Consider `Brc1ccc(Oc2ccccc2)cc1`, for which the result in test [7] was inactive.
For the molecule `Cc1cccc(N)c1N`, in [7], the outcome was inactive.
For the molecule `[O-][Cl+]O`, the outcome in test [7] was inactive.
Consider `Clc1ccc(Cl)c(Cl)c1`, for which, in [7], the outcome was inactive.
Still for that read-out and setting: then `OCCCl`, with “inactive”; and `C=CCc1ccc2c(c1)OCO2`, with “inactive”.
Take `CCN(CC)N=O`: the molecule was classed as inactive in test [5], in test [6] and in test [7].
With `Clc1ccc(C(c2ccc(Cl)cc2)C(Cl)(Cl)Cl)cc1`, the molecule was called inactive in test [5], in test [6] and in [7].
In the case of `CCCCCCCCCCCCCN1CC(C)OC(C)C1` (stereo not drawn), the result in test [7] was inactive.
`CCOc1cccc(C2(N3CCN(c4ccccc4)CC3)CCC(C)CC2)c1` (stereo not drawn): the outcome in [7] was inactive.
Take `CCCCCCCCOC(=O)c1ccc(C(=O)OCCCCCCCC)c(C(=O)OCCCCCCCC)c1`: the result in [7] was inactive.
As to `Cc1ccc(N)c(N)c1`, the molecule was classed as inactive in test [5], in [6] and in [7].
`COC(=O)c1ccccc1N`: the outcome in test [7] was inactive.
On the same count and under the same terms, then `Nc1ccc(Cc2ccc(N)cc2)cc1`, with “inactive”; and `c1ccc2c(c1)-c1cccc3cccc-2c13`, with “inactive”.
Consider `c1ccc(NNc2ccccc2)cc1`, for which the result in test [5], in [6] and in test [7] was inactive.
For the molecule `Cn1cc(-c2ccccc2)c(=O)c(-c2cccc(C(F)(F)F)c2)c1`, the result in test [7] was inactive.
Same read-out and setting: as for `Nc1ccc(Oc2ccc(N)cc2)cc1`, the entry is “inactive”; as for `CC(C)(C)OOC(C)(C)CCC(C)(C)OOC(C)(C)C`, “inactive”.
As to `C1=Cc2cccc3cccc1c23`, in test [7], the outcome was inactive.
On to `Nc1cc(Cl)cc(C(=O)O)c1Cl`, for which the result in [7] was inactive.
On to `OCCOCCO`, for which the outcome in test [7] was inactive.
